Experimental data from PubChem BioAssay (Tox21).
Values without a mark were called inactive. Inconclusive results are not listed. Where a call stands in place of a potency, no number is given. Activity calls are given as the source filed them. Unless noted, calls follow the shape of the dose curve; as a rule, active = well fitted curve in the direction sought with a large enough effect in the repeat runs; inconclusive = weak or mixed curves; inactive = no such curve, though single readings can be large; an effect the other way counts as inactive or inconclusive.

Columns and labels:
[1] = A CellTox Green Cytotoxicity Assay to monitor cytotoxicity in HEK293 cells - 32 hour (AID 1224881); also: nearly all actives have a fitted effect of over 40% in size; also: potency is read from the fitted curve at half-maximal effect
Summary of the method: (§1)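 Fluorescence intensity, read at 0, 8, 16, 24, 32 and 40 h of compound treatment, reflected dye binding to DNA of dead HEK293 cells; compounds (23 nL, DMSO) were added 5 h after plating cells with reagent.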

[2] = A CellTox Green Cytotoxicity Assay to monitor cytotoxicity in HepG2 cells - 0 hour (AID 1224882); also: nearly all actives have a fitted effect of over 35% in size
Summary of the method: (§2)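 Using 1536-well format, dye-containing HepG2 suspension was seeded, allowed 5 h at 37 C/5% CO2, dosed by pintool with compounds, positive and negative controls, and imaged for fluorescence across 40 h.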

[3] = A CellTox Green Cytotoxicity Assay to monitor cytotoxicity in HepG2 cells - 32 hour (AID 1224883); also: nearly all actives have a fitted effect of over 50% in size; also: potency is read from the fitted curve at half-maximal effect
Summary of the method: as §2

[4] = A CellTox Green Cytotoxicity Assay to monitor cytotoxicity in HEK293 cells - 8 hour (AID 1224884); also: nearly all actives have a fitted effect of over 35% in size; also: potency is read from the fitted curve at half-maximal effect
Summary of the method: as §1

[5] = qHTS RealTime-Glo MT Cell Viability Assay in HepG2 cells - 16 hour (AID 1224885); also: potency is read from the fitted curve at half-maximal effect; nearly all actives have a fitted effect of over 50% in size
Summary of the method: (§3)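 Viability was tracked continuously by NanoLuc luminescence from prosubstrate reduced by living HepG2 cells, at successive time points over 40 h of compound exposure. Cells with reagent were preincubated 5 h at 37 °C before compound addition.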

[6] = qHTS RealTime-Glo MT Cell Viability Assay in HEK293 cells - 8 hour (AID 1224887); also: nearly all actives have a fitted effect of over 50% in size; also: potency is read from the fitted curve at half-maximal effect
Summary of the method: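 Viable HEK293 cells reduce a cell-permeant prosubstrate; the product diffuses out and is consumed by NanoLuc in the medium to give light. Compounds went in after a 5 h incubation and plates were read over the treatment course.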

[7] = A CellTox Green Cytotoxicity Assay to monitor cytotoxicity in HEK293 cells - 16 hour (AID 1224888); also: nearly all actives have a fitted effect of over 35% in size; also: potency is read from the fitted curve at half-maximal effect
Summary of the method: as §1

[8] = qHTS RealTime-Glo MT Cell Viability Assay in HepG2 cells - 0 hour (AID 1224889); also: nearly all actives have a fitted effect of over 50% in size; also: potency is read from the fitted curve at half-maximal effect
Summary of the method: as §3

[9] = A CellTox Green Cytotoxicity Assay to monitor cytotoxicity in HepG2 cells - 8 hour (AID 1224890); also: nearly all actives have a fitted effect of over 45% in size; also: potency is read from the fitted curve at half-maximal effect
Summary of the method: as §2

[10] = qHTS assay to identify small molecule antagonists of the estrogen receptor alpha (ER-alpha) signaling pathway using the BG1 cell line in the presence of 0.1 nM 17-beta-estradiol - cell viability counter screen (AID 1259241); also: nearly all actives have a fitted effect of over 40% in size; also: potency is read from the fitted curve at half-maximal effect
Summary of the method: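 Viability in VM7Luc4E2 cells after 22 hr compound exposure under 0.1 nM 17beta-estradiol stimulation, by CellTiter-Fluor.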

[11] = qHTS assay to identify small molecule antagonists of the androgen receptor (AR) signaling pathway using the MDA cell line in the presence of 0.5 nM R1881 - cell viability counter screen (AID 1259242); also: nearly all actives have a fitted effect of over 45% in size; also: potency is read from the fitted curve at half-maximal effect
Summary of the method: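 Viability of MDA-kb2 cells was multiplexed with the luciferase AR readout; after 16 hr with compounds and R1881 at 0.5 nM final, CellTiter-Fluor fluorescence was recorded.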

[12] = qHTS assay to identify small molecule HDAC inhibitors - cell viability counter screen (AID 1259365); also: nearly all actives have a fitted effect of over 50% in size; also: potency is read from the fitted curve at half-maximal effect
Summary of the method: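 Cytotoxicity was gauged in wild-type HCT-116 cells after a brief 2hr treatment with DMSO-dissolved compounds at 37C and 5% CO2, using CellTiter-Glo luminescence developed for 30min at room temperature.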

[13] = qHTS assay to identify small molecule agonists of the sonic hedgehog signaling (Shh) pathway - cell viability counter screen (AID 1259366); also: nearly all actives have a fitted effect of over 50% in size; also: potency is read from the fitted curve at half-maximal effect
Summary of the method: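 Stable Gli1-Luc NIH/3T3 clone, 2,000 cells/well. Compound exposure 24hr at 37C. Read-out: CellTiter-Fluor fluorescence.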

[14] = qHTS assay to identify small molecule antagonists of the sonic hedgehog signaling (Shh) pathway - cell viability counter screen (AID 1259367); also: nearly all actives have a fitted effect of over 55% in size; also: potency is read from the fitted curve at half-maximal effect
Summary of the method: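 Using CellTiter-Fluor, viability of Gli1-Luc reporter 3T3 cells is read by fluorescence in the wells used for the Shh luciferase assay. Treatment lasts 23 hr with conditioned medium, then reagent 1 hr at 37C.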

[15] = qHTS assay to identify small molecule agonists of the sonic hedgehog signaling (Shh) pathway (AID 1259368; calls by dose curve;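 also: NIH/3T3-derived 3T3Gli1-Luc cells carrying a stable Gli1-driven firefly luciferase reporter; series mostly up to about 92 µM; nearly all actives have a fitted effect of over 15% in size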)
Summary of the method: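 A Gli1 transcriptional response element controlled firefly luciferase in 3T3Gli1-Luc cells. Compounds and a positive control were added 4 hr after plating, and cells were incubated a further 24 hr at 37 C before luminescence detection.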

[16] = qHTS RealTime-Glo MT Cell Viability Assay in HEK293 cells - 24 hour (AID 1224886)
Summary of the method: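 Viability tracked continuously by luminescence as live cells reduce a prosubstrate for NanoLuc; HEK293 cells preincubated 5 h, compound-treated at 37 C, and read at 0, 8, 16, 24, 32 and 40 h.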

[17] = target: Androgen receptor (Homo sapiens) (UniProt P10275); assay: qHTS assay to identify small molecule antagonists of the androgen receptor (AR) signaling pathway using the MDA cell line in the presence of 0.5 nM R1881 (AID 1259243); also: nearly all actives have a fitted effect of over 50% in size
Summary of the method: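 Reporter cells cultured without CO2 receive test chemicals, then 0.5 nM R1881 final; after 16 hr at 37C, ONE-Glo is added and light output recorded.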

[18] = target: Estrogen receptor (Homo sapiens) (UniProt P03372); assay: qHTS assay to identify small molecule antagonists of the estrogen receptor alpha (ER-alpha) signaling pathway using the BG1 cell line in the presence of 0.1 nM 17-beta-estradiol (AID 1259244); also: nearly all actives have a fitted effect of over 50% in size; also: potency is read from the fitted curve at half-maximal effect
Summary of the method: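 Estradiol at 0.1 nM (final) stimulates the endogenous ER-alpha of VM7Luc4E2 cells carrying an ERE-driven luciferase; compounds are co-incubated 22 h at 37C and luciferase output quantified by luminescence.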

[19] = qHTS assay to identify small molecule HDAC inhibitors (AID 1259364);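 also: wild-type HCT-116 cells with endogenous class I/II HDAC activity; top concentration of the series differs between compounds; nearly all actives have a fitted effect of over 45% in size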
Summary of the method: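 Read-out: luminescence of HDAC-Glo I/II reagent, 30 min RT, reflecting class I/II deacetylase activity in whole HCT-116 cells pre-exposed 2 h to DMSO-dissolved compounds.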

Sequence of Estrogen receptor (Homo sapiens) (P03372 whole entry, looked up): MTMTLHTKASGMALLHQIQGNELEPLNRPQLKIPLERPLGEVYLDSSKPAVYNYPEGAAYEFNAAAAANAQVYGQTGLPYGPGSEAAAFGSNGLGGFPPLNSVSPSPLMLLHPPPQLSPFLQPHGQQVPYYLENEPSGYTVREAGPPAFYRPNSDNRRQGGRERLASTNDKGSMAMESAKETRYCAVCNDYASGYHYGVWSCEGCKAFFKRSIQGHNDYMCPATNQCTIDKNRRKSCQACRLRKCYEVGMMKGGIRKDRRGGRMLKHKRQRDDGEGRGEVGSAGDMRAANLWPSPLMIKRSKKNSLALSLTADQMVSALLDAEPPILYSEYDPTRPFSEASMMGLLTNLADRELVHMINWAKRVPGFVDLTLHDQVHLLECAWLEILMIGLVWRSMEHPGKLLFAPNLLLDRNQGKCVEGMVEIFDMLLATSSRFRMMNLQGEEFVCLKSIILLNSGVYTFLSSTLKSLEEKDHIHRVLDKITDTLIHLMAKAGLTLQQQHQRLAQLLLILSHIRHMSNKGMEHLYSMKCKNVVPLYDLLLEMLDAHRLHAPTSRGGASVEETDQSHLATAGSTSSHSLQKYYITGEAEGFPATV
Sequence of Androgen receptor (Homo sapiens) (P10275 whole entry, looked up): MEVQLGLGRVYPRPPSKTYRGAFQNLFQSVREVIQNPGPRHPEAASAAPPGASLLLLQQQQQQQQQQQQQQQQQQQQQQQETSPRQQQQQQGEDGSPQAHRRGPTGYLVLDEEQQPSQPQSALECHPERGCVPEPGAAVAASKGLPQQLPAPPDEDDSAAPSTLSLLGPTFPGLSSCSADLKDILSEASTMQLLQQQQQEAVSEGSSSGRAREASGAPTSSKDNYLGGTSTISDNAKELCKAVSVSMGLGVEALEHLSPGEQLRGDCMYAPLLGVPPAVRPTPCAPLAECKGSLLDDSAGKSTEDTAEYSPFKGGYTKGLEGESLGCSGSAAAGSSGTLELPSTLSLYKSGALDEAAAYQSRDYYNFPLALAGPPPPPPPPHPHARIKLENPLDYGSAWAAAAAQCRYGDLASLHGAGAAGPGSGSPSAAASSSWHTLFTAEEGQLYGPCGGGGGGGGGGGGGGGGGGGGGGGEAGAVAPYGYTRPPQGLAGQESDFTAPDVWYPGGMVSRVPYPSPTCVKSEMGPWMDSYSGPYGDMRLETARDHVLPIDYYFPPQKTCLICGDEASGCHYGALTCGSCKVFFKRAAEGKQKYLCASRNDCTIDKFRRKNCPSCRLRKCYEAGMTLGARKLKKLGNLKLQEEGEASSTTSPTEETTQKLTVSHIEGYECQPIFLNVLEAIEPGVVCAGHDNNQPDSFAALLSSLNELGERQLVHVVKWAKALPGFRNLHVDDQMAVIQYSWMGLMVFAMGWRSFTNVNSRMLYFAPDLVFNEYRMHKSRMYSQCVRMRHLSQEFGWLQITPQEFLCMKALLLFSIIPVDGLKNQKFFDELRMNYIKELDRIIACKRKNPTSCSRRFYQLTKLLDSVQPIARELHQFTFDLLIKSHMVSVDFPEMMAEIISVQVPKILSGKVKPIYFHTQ

SMILES	Potency [1]	Potency [2]	Potency [3]	Potency [4]	Potency [5]	Potency [6]	Potency [7]	Potency [8]	Potency [9]	Potency [10]	Potency [11]	Potency [12]	Potency [13]	Potency [14]	Potency [15]	Potency [16]	Potency [17]	Potency [18]	Potency [19]
CC(=O)[O-].CC(=O)[O-].[Hg+2]	7.76 µM (active)	inactive	1.74 µM (active)	43.6 µM (active)	2.45 µM (active)	2.19 µM (active)	24.5 µM (active)	30.9 µM (active)	3.09 µM (active)	17.2 µM (active)	7.7 µM (active)	61.1 µM (active)	2.17 µM (active)	4.33 µM (active)	inactive				
CN(CCCC(=O)c1cccnc1)N=O	inactive	inactive	inactive	inactive		inactive	inactive	inactive	inactive	inactive	inactive	inactive	inactive	inactive	inactive	inactive	inactive	inactive	inactive
CCCCCCCCCCCCCCC(Br)C(=O)O (centres undefined)	inactive	inactive	17.4 µM (active)	inactive		inactive	inactive	inactive	inactive	inactive	inactive	inactive	inactive	inactive	inactive	inactive		inactive	
Oc1ccc(C2(c3ccc(O)cc3)c3ccccc3-c3ccccc32)cc1	inactive	inactive	61.6 µM (active)	inactive	49 µM (active)		inactive	inactive	inactive		inactive	inactive	54.5 µM (active)	27.3 µM (active)	inactive			1.72 µM (active)	inactive
